The nature of the first assay: inhibitors of PAF-induced NFkB signaling in CF airway cells, dose response, cell-based, uHTS hits, panel, cytotoxicity readout (AID 624344). Particulars: CF bronchial epithelial cells, PAF-induced NFkB reporter inhibition, with PAF, run 1; at 79 µM (top of the series) unless noted.
In the case of `CC(=O)Oc1ccc(N(C(C)=O)S(=O)(=O)c2ccc(Cl)cc2)c2ccccc12`, the inhibition came to 99.9%. Consider `c1cncc(CNc2ncnc3ccc(-c4ccoc4)cc23)c1`, for which the inhibition was 113%.

Turning to `CCOc1ccc(NCc2cc3c(C(C)(C)C)nn(-c4ccccc4)c3[nH]c2=O)cc1`, the inhibition was found to be 101%.

Turning to `CC(=O)c1c(C)n(-c2ccc(C)cc2C)c2ccc(O)cc12`, the inhibition amounted to 106%. With `COc1ccc(-c2cc(C(F)(F)F)nc(S(=O)(=O)CCCC(=O)Nc3cccnc3Cl)n2)cc1OC`, the inhibition amounted to 99.5%.

`CCOc1ccccc1NC(=O)c1nc(S(=O)(=O)Cc2ccccc2)ncc1Cl`: the inhibition was found to be 78%.

Assay in the next assay: as above
Particulars: CF bronchial epithelial cells, PAF-induced NFkB reporter inhibition, with PAF, run 2; at 79 µM (top of the series) unless noted.
In the case of `O=C1C(=Cc2ccccc2[N+](=O)[O-])Cc2ccccc21`, the inhibition turned out to be 106%.

With `COc1ccc(S(=O)(=O)N2c3cc(C)ccc3OCC2C(C)(C)C)cc1` (stereo unspecified), the inhibition is 81.9%.

For the compound `CN(c1ncnc(N)c1[N+](=O)[O-])C1CCS(=O)(=O)C1` (stereo unspecified), the inhibition came out at 104%. Still for that read-out and setting: then `CS(=O)(=O)c1ccc2nc(NC(=O)Nc3cccc(Cl)c3)sc2c1`, with 83.9%; and `CC1=C(C(=O)OCc2ccc3c(c2)OCO3)C(c2ccc(O)c([N+](=O)[O-])c2)NC(=O)N1` (stereo unspecified), with 89%. `COc1cccc(N2CCN(c3c(C#N)c(C(F)(F)F)nn3C)CC2)c1`: the inhibition was 94.2%. With `COc1cccc2c(SCC(=O)N/N=C/c3ccccc3)cc(C)nc12`, the inhibition is 106%.

For the compound `O=C(Nc1ccccc1)c1cc2ccccc2c(=O)s1`, the inhibition amounted to 85.2%. Take `O=[N+]([O-])c1cccc(NC(=S)Nc2nc(-c3ccccc3Cl)cs2)c1`: the inhibition was 99.8%. With `CCCCNc1c(-c2cccc(-c3ccc(OC)cc3)c2)nc2ccc(C)cn12`, the inhibition was determined as 107%.

Regarding `N#CC(C#N)=C1SC(=Nc2ccccc2)C(=Nc2ccccc2)N1c1ccccc1`, the inhibition is 99.1%. As for `O=S(=O)(Nc1ccc(Cl)cc1NS(=O)(=O)c1ccccc1)c1ccccc1`, the inhibition was 85.8%. In the case of `Clc1ccc(-c2csc3ncnc(N4CCc5ccccc5C4)c23)cc1`, the inhibition was found to be 112%. Regarding `C=CC(=O)Nc1cccc(Oc2ncnc3[nH]cc(-c4cnc5ccccc5c4)c23)c1`, the inhibition was determined as 109%.

For the compound `O=C(Nc1ccc2ccccc2c1)c1ccccc1O`, the inhibition amounted to 90.4%. With `CCOc1ccccc1NC(=S)Nc1ccc2cn[nH]c2c1`, the inhibition came to 114%. With `COc1ccc(-c2cnc(N)nc2-c2ccc(OC)cc2O)cc1`, the inhibition is 102%. Regarding `C=C1C(=O)C2=CC1CCC(=O)C1(C)CCC(OC(C)=O)C(C)(C)C1CC2O` (stereo unspecified), the inhibition is 107%.

Turning to `COc1cc(NC(=O)Cn2ncc(Cl)c(Cl)c2=O)c(C)cc1[N+](=O)[O-]`, the inhibition stood at 91.1%. As to `Cc1cc(C)c(O)c(CN(C)Cc2cc(Cl)cc(Cl)c2O)c1`, the inhibition was found to be 101%. On to `C=C1C(=O)O[C@@H]2[C@H]3O[C@]3(C)CC/C=C(\C)CC[C@@H]12`, for which the inhibition was 99.4%.

As for `CCCCN(c1ccccc1)c1ncnc(N)c1[N+](=O)[O-]`, the inhibition stood at 101%. Regarding `CC(C)C[C@@H](CN1CCCC1CN1C(=S)NC[C@@H]1Cc1ccc(O)cc1)N1C[C@H](Cc2ccc(O)cc2)N(CC2CCCCCC2)C1=S` (stereo partly specified), the inhibition is 101%. `O=C(Nc1cccnc1)c1sc2cccc(F)c2c1Cl`: the inhibition is 92.7%. For the compound `Cc1ccc(S(=O)(=O)/N=C(\CCl)N2CCOCC2)cc1`, the inhibition turned out to be 102%.

As to `CC(=O)c1c(O)cc(O)c(C(C)=O)c1O`, the inhibition worked out at 101%. For `c1ccc2c(-c3ccc4nncn4c3)cncc2c1`, the inhibition was 79%.

As to `COc1cc(/C=C2\SC(=O)N(CCNC(=O)c3sc4cc(F)ccc4c3Cl)C2=O)cc(OC)c1OC`, the inhibition came to 30.8%. Still for that read-out and setting: then `CC[C@H](CO)Nc1nc(Nc2cccc(Cl)c2)c2ncn(C(C)C)c2n1`, with 108%.

Consider `CCC1(O)CC2CN(CCc3c([nH]c4ccccc34)C(C(=O)OC)(c3cc4c(cc3OC)N(C=O)C3C(O)(C(=O)OC)C(OC(C)=O)C5(CC)C=CCN6CCC43C65)C2)C1` (stereo unspecified), for which the inhibition was 78.2%.

As for `CC1CCCCN1c1ncnc(N)c1[N+](=O)[O-]` (stereo unspecified), the inhibition was found to be 103%. On to `Cc1nn(-c2ccccc2)c(Cl)c1C(=O)N1CCN(c2ncnc3c2cnn3-c2ccccc2)CC1`, for which the inhibition turned out to be 98.4%. As for `CCn1c2ccccc2c2cc(/C=N/O)ccc21`, the inhibition is 105%. Take `NS(=O)(=O)c1ccc(CCNC(=O)c2ccc(C#CC3(O)CCCCC3)cc2)cc1`: the inhibition was 102%. The same measure, in the same setting: then `CC(=O)Oc1ccc(N(C(C)=O)S(=O)(=O)c2ccc(Cl)cc2)c2ccccc12`, with 108%. Take `c1cncc(CNc2ncnc3ccc(-c4ccoc4)cc23)c1`: the inhibition is 98.2%. The same measure, in the same setting: to `CCOc1ccc(NCc2cc3c(C(C)(C)C)nn(-c4ccccc4)c3[nH]c2=O)cc1` belongs 109%. The same measure, in the same setting: to `CC(=O)c1c(C)n(-c2ccc(C)cc2C)c2ccc(O)cc12` belongs 64%; to `COc1ccc(-c2cc(C(F)(F)F)nc(S(=O)(=O)CCCC(=O)Nc3cccnc3Cl)n2)cc1OC`, 99.1%.

Consider `CCOc1ccccc1NC(=O)c1nc(S(=O)(=O)Cc2ccccc2)ncc1Cl`, for which the inhibition is 83.5%.

A word on the inhibition: it is the drop in the measured response relative to a control, in per cent.

Values taken from PubChem BioAssay.
